This is an account of results in paper PMC12136788.

Positions count from the first letter of the chain named. The full ranking holds about 24,000 sequences; the median of “enrichment r” is about 0.99, and the highest 2% start at about 3.7. This is one part of a sample in which the highest values are shown more often than they occur.

To fix the notation:
B1: chr5:138654669:138654670:+_ENSG00000015479_ENST00000502499|hu_hu|motif|central (ssRNA)
RNA: GGGAGUUCUACAGUCCGACGAUCUUUCUUUAUUCUUUUAUACUUCUGGGAUAAAUGAACUCUCACUGGCUUGCCAAAUACGGACGCUGGUGUGGUUGUGUAAUAAUCCACUGCGGCCUGAGCAUCCUCUGUGGUUGCCAUUUCCAACAGAGGAUUGAGCAUCA
B2: 59350742_59359075_1706_CDS_ENSG00000157450_ENST00000557998|human|control|control (ssRNA)
RNA: GGGAGUUCUACAGUCCGACGAUCGUUCUGUGACGACCCUCCACAUGGUGAGUGCUGGGGACAGCAGGAAGGUAACCUUGGCAUUGCAGGAGGGCCAGUUUCCGUUACAGCACUAGAUGUAGUUCUCCUUGAGUCAUCUCCUAUCAACAGAGGAUUGAGCAUCA
B3: chr13:100518589:100518590:+_ENSG00000125246_ENST00000339105|hu_mus|FALSE|FALSE (ssRNA)
RNA: GGGAGUUCUACAGUCCGACGAUCUUCCCUUGACUGUCUGAGAAGUCCGUCUUCAUCUCGGAAGUCAAUGUACACAAGAUCUAUGGCUUGUAGGCCAAAGGCUUUUGCCGUGACAACAACCUUCUGCCGGGCAUAGAGGAUGUCCAACAGAGGAUUGAGCAUCA
B4: chr17:65337090:65337091:-_ENSG00000197170_ENST00000584008|hu_mus|FALSE|FALSE (ssRNA)
RNA: GGGAGUUCUACAGUCCGACGAUCCCAGUCAUUUAAUAAAUUAUUUGGAUCCUUGGGUCUCUGGAAGUUGAUGACUCCAGCCAACCUGUCUACUUUAGCAAAGAUGGUCUUGUUAACGACUAGAUUCGAGAGGAAAGCCUCUGACAACAGAGGAUUGAGCAUCA
B5: chr9:91093546:91093547:+_ENSG00000106723_ENST00000375859|hu_mus|FALSE|FALSE (ssRNA)
RNA: GGGAGUUCUACAGUCCGACGAUCUACAUCAUAAUUAUAAAAAUUACUUACAGAAUUAACAGUUGUACUGUGUAUACUUCUAAAUGCAGAGAACAGGGAACCGUCUACACGUUGUAUAAAAUAAAAUUAAAAUUAAAAAUGAAUCAACAGAGGAUUGAGCAUCA
B6: chr12:35831226:35831227:+_ENSMUSG00000020590_ENSMUST00000048519|mus_mus|motif|central (ssRNA)
RNA: GGGAGUUCUACAGUCCGACGAUCUCAGCAGAAGACAUAUAGCCUCUUUGUGUCUAUGUUCAUCUGUGCAACAAGUGCACGGAAUAGAAUAAUUUUAUUAACCAGAGAAUACUGUACUCUACUCAUCGGUUAAACACUCUACACCAACAGAGGAUUGAGCAUCA
B7: chr9:91093546:91093547:+_ENSG00000106723_ENST00000375859|hu_mus|motif|central (ssRNA)
RNA: B5 RNA with U80G, A81G
B8: chr1:10024197:10024198:-_ENSMUSG00000025917_ENSMUST00000027050|mus_mus|FALSE|FALSE (ssRNA)
RNA: GGGAGUUCUACAGUCCGACGAUCCAGCAUCUGUGUACUAACAUCAAUCCCGGAGAGCCAGCAGCCAUAACCAGGGUGGCUAUGAUACCAACCGAUUGCAUUCUCAAGGCGGCCAACCUGUUUGGCAUUUUCUAUGUAUGCAGCCAACAGAGGAUUGAGCAUCA
B9: chr1:225700702:225700703:-_ENSG00000154380_ENST00000366843|hu_hu|motif|central (ssRNA)
RNA: GGGAGUUCUACAGUCCGACGAUCACCAAUAGCAUUCCCUCCACUUGGGAAAGAGGUAUCCUCCAUCCGUGACACUUUCCGGAGUUUUGCUCCGGCAAUUGCAGCUGCAAGUCCAGUUAAAGGGCGAUUGUCUUCUGACAUGGACAACAGAGGAUUGAGCAUCA
B10: chr2:48026839:48026840:+_ENSG00000116062_ENST00000540021|hu_hu|hu_hu_hu_mus_False|28_88 (ssRNA)
RNA: GGGAGUUCUACAGUCCGACGAUCAUAGUGAGCCACUAGCGUCCUAAAUCUCGAACAGUGGCGGUCAUCCGAAAACUGGCCGAUGAAAAACUUGCCCAGUGAAGUGUCAACAAAGCAAACACCAUACACACGAGUGUGACCAGACAACAGAGGAUUGAGCAUCA
B11: chr17:32491106:32491107:-_ENSMUSG00000024050_ENSMUST00000163107|mus_hu|FALSE|FALSE (ssRNA)
RNA: GGGAGUUCUACAGUCCGACGAUCAUCGAUAACCAAAAUGUGGCCACUGAAAAAAGUUAAAAGGUCAAUCAGCUCCUGGCUUCUAGCUGGCCCAGGAUUGCAAAAUAAAAAGAUCCACGUUCCUUAUUCUCUACACAAAACGCGCAACAGAGGAUUGAGCAUCA
B12: chr6:21597833:21597834:+_ENSG00000124766_ENST00000244745|hu_mus|FALSE|FALSE (ssRNA)
RNA: GGGAGUUCUACAGUCCGACGAUCAAAGUUAAAACUCUAGCCCUUCAGUGAAGGAGACGUAAAAUGGCGUGGGUAACAACACUAGAAAAAAAAAAAAAACGAAGAAAAAGAAAGAAAAUAAAAAAGAAGAUAAAGAAACGAGGUCAACAGAGGAUUGAGCAUCA
B13: chr6:21597833:21597834:+_ENSG00000124766_ENST00000244745|hu_mus|motif|central (ssRNA)
RNA: B12 RNA with U82G, A83G
B14: chr14:78183846:78183847:+_ENSG00000119705_ENST00000557342|hu_hu|hu_hu_hu_mus_False|58_98 (ssRNA)
RNA: GGGAGUUCUACAGUCCGACGAUCUCUCAGAAAUCUUUCUUUCUUUUAUGUUUGAGCUCCGUGCAAAGCCUUUGCUCUUCUAGUGUGAACGUGGAUCUAUGGGAGGGAAAGCACUGUCAGAAAAGGUAAUUUUUUUUUUAAAGACAACAGAGGAUUGAGCAUCA
B15: chr1:100342015:100342016:+_ENSG00000162688_ENST00000361915|hu_hu|motif|central (ssRNA)
RNA: GGGAGUUCUACAGUCCGACGAUCAGAUUCUUCCAUGGAGAAGUCUAUCUCUUCAAAUGGGAAAGUAAAAUACCUGGUAACGGAAGGAUGCUUUCUAGUGACAGGUCCUAGUUUUGGACCAUGGCCAGCCAGUCGUUCAUAAAACAACAGAGGAUUGAGCAUCA

The experiment concerns the target T1, UNK ZnF1-3 (human, UniProt Q9C0B0 31-174).
T1 sequence: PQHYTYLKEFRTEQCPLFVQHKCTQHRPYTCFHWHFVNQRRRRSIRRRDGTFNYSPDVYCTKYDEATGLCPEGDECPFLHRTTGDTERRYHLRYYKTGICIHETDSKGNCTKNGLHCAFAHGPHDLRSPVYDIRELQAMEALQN
Briefly: nsRBNS (natural sequence RNA bind-n-seq); RBNS binding buffer (assumed for nsRBNS): 25 mM Tris pH 7.5, 150 mM KCl, 3 mM MgCl2, 0.01% Triton X-100, 500 ug/ml BSA, 20 U/ml SUPERase-In, 4 C; UNK is unkempt and MSI1 is Musashi-1; names of the RNAs are library labels; protein concentration not given here; high values mean tight binding.
In turn, B1 came in with a binding signal of 0.487 enrichment R. As to B2, the binding signal stood at 0.898 enrichment R.

B3 gave a binding signal of 0.641 enrichment R.

In the case of B4, the binding signal turned out to be 1.07 enrichment R. The figure for B5 is 7.07 enrichment R; for B6 it is 0.463 enrichment R. The figure for B7 is 4.68 enrichment R.

In turn, B8 returned a binding signal of 1.5 enrichment R. The figure for B9 is 0.794 enrichment R.

For the molecule B10, the binding signal stood at 1.25 enrichment R. The figure for B11 is 1.24 enrichment R; for B12 it is 7.3 enrichment R; for B13 it is 5.74 enrichment R.

B14 returned a binding signal of 1.14 enrichment R. The figure for B15 is 0.918 enrichment R.
